# Measured values taken from PubChem BioAssay (EPA / NIEHS).
# Results filed as inconclusive are left out. Calls of active or inactive are those of the source. Rule for the calls: active = hit-call score of the fitted dose curve at least 0.9, where 1 is the maximum; inconclusive = response in the unintended direction; inactive = score below 0.9.
# Experiment: CCTE_Harrill_HTTr_CellCount_MCF7: CCTE's Cell Proliferation Assessment for the High-Throughput Transcriptomics (HTTr) Platform, Harrill Lab (AID 2284012);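 note: cells exposed to compound for six hours; intended direction is loss of nuclei count meaning fewer cells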
# Excerpt: This is a cell-based assay that evaluates cell viability and cell growth using high content imaging to count the number of Hoechst-labeled nuclei that are present in an assay well in 384-well format.This is a cell-based assay that evaluates cell viability and cell growth in MCF-7 cells. This was part of a full screening experiment. High content imaging is used to count the number of Hoechst-labeled nuclei that are present in an assay well in 384-well format.The assay component endpoint CCTE_Harrill_HTTr_CellCount_MCF7 was analyzed with bidirectional fitting relation to DMSO as the negative control and baseline of activity. Using a type of viability reporter, loss-of-signal activity can be used to understand changes in cell count. To generalize the intended target to other relatable targets, this assay endpoint is annotated to cell cycle, where the subfamily is cell count.
# Chemicals were tested in MCF7 cells in an eight point dilution series with a six hour exposure duration.
Structure (SMILES),outcome,AC50
CCN(CC)N=O,inactive,
Nc1ccc(Cl)cc1N,inactive,
CC(C)COC(=O)c1ccccc1C(=O)OCC(C)C,inactive,
Clc1ccc(C(c2ccc(Cl)cc2)C(Cl)Cl)cc1,inactive,
CN(C)[C@@H]1C(=O)C(C(N)=O)=C(O)[C@@]2(O)C(=O)C3=C(O)c4c(O)cccc4[C@@](C)(O)[C@H]3C[C@@H]12,inactive,
Brc1ccc(Oc2ccccc2)cc1,inactive,
CCCCCCCCn1sccc1=O,,50 µM (active)
O=[N+]([O-])c1ccc(Oc2ccc(Cl)cc2Cl)cc1,inactive,
O=C(N[C@H](c1ccccc1)[C@@H]1CN2CCC1CC2)c1c(Cl)ccc(C(F)(F)F)c1Cl,inactive,
CC(C)(C)OOC(C)(C)CCC(C)(C)OOC(C)(C)C,inactive,
O=[N+]([O-])C(Br)(CO)CO,inactive,
Cc1ccc(N)c(N)c1,inactive,
ClC1=C(Cl)C2(Cl)C3C(Cl)C=CC3C1(Cl)C2(Cl)Cl (stereo not given),inactive,
OCCOCCO,inactive,
C1=Cc2cccc3cccc1c23,inactive,
CC(C)(O)c1cnn2c(-c3ccc(F)c(-c4c(F)cccc4C#N)c3)cnc2n1,inactive,
CN(C)C(=O)Nc1ccc(Cl)cc1,inactive,
c1ccc(NNc2ccccc2)cc1,inactive,
CCCCCCCCOC(=O)c1ccc(C(=O)OCCCCCCCC)c(C(=O)OCCCCCCCC)c1,inactive,
c1ccc(C2CO2)cc1 (stereo not given),inactive,

Structure (SMILES),outcome,AC50
CC(O)CCO (stereo not given),inactive,
N#CC(Br)(Br)C(N)=O,inactive,
Cc1ccc(N)cc1,inactive,
COC(=O)Nc1nc2ccccc2[nH]1,inactive,
CN(C)c1ccccc1,inactive,
CCC[CH2][Sn]([Cl])([CH2]CCC)[CH2]CCC,,17.2 µM (active)
N#CC(Br)Br,inactive,
O=C1CCCO1,inactive,
Nc1ccc(Oc2ccc(N)cc2)cc1,inactive,
COc1cc(C=O)cc2c1[C@H](COC(N)=O)[C@]1(OC(C)=O)ON2C[C@H]2[C@@H]1N2C(C)=O,inactive,
CCC12COCN1COC2,inactive,
Clc1ccc(C(c2ccc(Cl)cc2)C(Cl)(Cl)Cl)cc1,inactive,
O=C(O)C1C2CCC(O2)C1C(=O)O (stereo not given),inactive,
CS(=O)(=O)NC(=O)c1cc(Oc2ccc(C(F)(F)F)cc2Cl)ccc1[N+](=O)[O-],inactive,
Nc1cc(Cl)cc(C(=O)O)c1Cl,inactive,
O=P(OCCCl)(OCCCl)OCCCl,inactive,
CCOc1cccc(C2(N3CCN(c4ccccc4)CC3)CCC(C)CC2)c1 (stereo not given),inactive,
CCCCCCCCCCCCCN1CC(C)OC(C)C1 (stereo not given),inactive,
Nc1ccc(N=Nc2ccccc2)cc1,inactive,
CN(C)c1ccc(C(=O)c2ccc(N(C)C)cc2)cc1,inactive,
